Reference: PubChem BioAssay AID720709 (National Center for Advancing Translational Sciences (NCATS), 2013)
Screen size: about 360,000 compounds; about 520 (0.14%) were called active. Another 3% or so got no clear call; they are omitted. Shown is part of a subset that was picked to be rich in actives. A number with no mark means an inactive call. Calls come from the whole dose curve; as a rule, active = well fitted inhibition curve with a large enough effect; inconclusive = small, poorly fitted or top-dose-only effect; inactive = no such curve, though single readings can be large or run the other way.

target: Rap guanine nucleotide exchange factor 3 (Homo sapiens) (UniProt O95398); test: qHTS for Antagonist of cAMP-regulated guanine nucleotide exchange factor 3 (EPAC1): primary screen; conditions: EPAC1 GEF assay, Rap1b-BODIPY-GDP exchange fluorescence; series mostly up to 115 µM; activity change, negative = inhibition: at the top concentration; note: nearly all actives have a fitted effect of over 50% in size
Source text: In multi-cellular eukaryotic organisms, the effects of cAMP are transduced by two ubiquitously-expressed intracellular cAMP receptors, the classic protein kinase A/cAMP-dependent protein kinase (PKA/cAPK) and the more recently discovered exchange protein directly activated by cAMP/cAMP-regulated guanine nucleotide exchange factor (EPAC/cAMP-GEF). Both PKA and EPAC are ubiquitously expressed in all tissues, and an increase in intracellular cAMP levels will lead to the activation of both PKA and EPAC. Therefore, careful dissections of the individual role and relative contribution of EPAC and PKA within the overall cAMP signaling in various model systems are critical for further elucidating the mechanism of cAMP signaling. To date no EPAC-specific antagonists and agonist, as well as isoform-specific agonists have been reported, and developing EPAC-specific pharmacological probes to determine the physiological functions that EPAC play in the overall cAMP-mediated signaling remains a major challenge within the research field. Furthermore, identified regulators of EPAC may lead to new mechanism-based therapeutic strategies specifically targeting the EPAC / cAMP-signaling components as EPAC has been implicated to play important roles in major human pathological conditions such as diabetes, heart disease, and cancer. This qHTS will be used to screen the Molecular Libraries Small Molecule Repository (MLSMR) as a concentration-titration series using the NCGC unique quantitative screening (qHTS) platform to find inhibitors for EPAC1. In addition, this assay will also be used as a counterscreen for the EPAC2 qHTS. This fluorescent based assay is developed and validated for EPAC1 that measures exchange using EPAC effector Rap1 complex with BODIPY-GDP, a GDP analog with a tethered fluorophores. Inhibitors are identified by monitoring the change in fluorescence signal as the exchanged free BODIPY-GDP has a reduced fluorescence compared to Rap1-bound BODIPY-GDP. Decrease in signal (inhibition) is the desired outcome for the EPAC1 antagonist while no activity in this assay is desired for the EPAC2 antagonist counterscreen. de Rooij, J., Zwartkruis, F. J., Verheijen, M. H., Cool, R. H., Nijman, S. M., Wittinghofer, A., and Bos, J.L. (1998) Nature 396, 474-477 [2] Kawasaki, H., Springett, G. M., Mochizuki, N., Toki, S., Nakaya, M., Matsuda, M., Housman, D. E., and Graybiel, A. M. (1998) Science 282, 2275-2279 NIH Chemical Genomics Center [NCGC] NIH Molecular Libraries Probe Centers Network [MLPCN] MLPCN Grant: NS066510 Assay Submitter (PI): Xiaodong Cheng, The University of Texas, Medical Branch
Briefly, three uL of reagents (100 nM EPAC1, 250 nM RAP1B-BODIPY-GDP, 50 uM GDP) were dispensed into a 1536-well Greiner black solid-bottom medium binding assay plate. Controls and test compounds (23 nL) were transferred to the plate via a Kalypsys pin tool equipped with a 1536-pin array. The plates were centrifuged at 1,000 rpm for 15 seconds followed by 5 minute incubation at room temperature. The assay plates were read at 5 minute intervals for 30 minutes in the ViewLux plate reader using 480nm excitation and 540nm emission filters. The results were normalized to the […] positive control ATA and DMSO.
Potency is the fitted concentration of half-maximal effect.

Sequence of Rap guanine nucleotide exchange factor 3 (Homo sapiens) (O95398 whole entry, looked up): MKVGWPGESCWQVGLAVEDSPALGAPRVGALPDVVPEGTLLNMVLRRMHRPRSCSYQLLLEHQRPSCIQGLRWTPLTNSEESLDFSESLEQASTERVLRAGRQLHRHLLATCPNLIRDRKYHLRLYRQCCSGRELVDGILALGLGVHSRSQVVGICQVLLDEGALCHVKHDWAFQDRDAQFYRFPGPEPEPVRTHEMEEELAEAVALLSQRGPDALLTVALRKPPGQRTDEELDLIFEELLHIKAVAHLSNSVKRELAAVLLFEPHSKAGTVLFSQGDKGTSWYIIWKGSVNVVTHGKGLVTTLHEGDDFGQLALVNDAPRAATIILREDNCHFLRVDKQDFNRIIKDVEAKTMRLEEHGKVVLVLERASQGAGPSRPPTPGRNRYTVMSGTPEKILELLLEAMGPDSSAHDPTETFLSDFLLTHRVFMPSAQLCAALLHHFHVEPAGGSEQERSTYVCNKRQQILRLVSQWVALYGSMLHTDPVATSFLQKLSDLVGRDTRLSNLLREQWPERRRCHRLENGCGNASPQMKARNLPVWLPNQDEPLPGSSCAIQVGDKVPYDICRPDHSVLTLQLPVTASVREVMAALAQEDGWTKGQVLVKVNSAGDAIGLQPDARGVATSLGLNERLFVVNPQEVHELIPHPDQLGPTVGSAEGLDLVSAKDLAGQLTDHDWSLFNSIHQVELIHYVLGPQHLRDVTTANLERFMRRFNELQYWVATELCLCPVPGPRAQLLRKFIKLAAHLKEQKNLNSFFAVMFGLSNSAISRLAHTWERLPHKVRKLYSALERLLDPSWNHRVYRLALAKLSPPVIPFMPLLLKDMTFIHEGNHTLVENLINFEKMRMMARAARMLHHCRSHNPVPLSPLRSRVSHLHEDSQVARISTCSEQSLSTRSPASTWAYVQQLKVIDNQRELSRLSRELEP

Row | Compound | activity change, negative = inhibition | Potency
1 | CCCCNC(=O)OC1CC2CC1[C@H]1CCCCN1C2=O (stereo not given in full) | -17.4% | –
2 | Cc1ccc2nc(-c3ccco3)c(Cc3cccc(Cl)c3)n2c1 | -18.2% | –
3 | C[C@@H]1CC2=C(C(=O)OC(C)(C)O2)[C@@H](C2CC2)O1 | 3.98% | –
4 | NC1=CC(=O)C(=O)c2cccnc21 | – | 56.2 µM (active)
5 | COC(=O)C[C@@H]1C=C[C@@H](NS(=O)(=O)c2cccc(OC)c2)[C@@H](CO)O1 | -27.2% | –
6 | OC(c1ccccc1)(c1ccccc1)C1CCN(CCCOc2ccccc2)CC1 | 16.4% | –
7 | O=C(Nc1ccc(F)cc1)C(CCc1ccccc1)N1CCN(CC(=O)N2CCCC2)CC1 (stereo not given) | 1.09% | –
8 | CC(=O)C[C@@H]1OC[C@H](CO)N1S(=O)(=O)c1ccc(C)cc1 | 9.07% | –
9 | CCOC(=O)N1CCN(C(=O)C[C@@H]2C[C@@]3(C(=O)OC)CCCCC=C3N(CCC3=CCCCC3)C2=O)CC1 | -16.7% | –
10 | COC(=O)[C@@]12C[C@@H](CC(=O)NCCCCc3ccccc3)C(=O)N(CCc3ccc(OC)c(OC)c3)C1=CCC(C)(C)C2 | -23.2% | –
11 | COc1ccc(OC)c(CN2C(=O)CCC2(C)c2nnnn2Cc2ccccc2)c1 (stereo not given) | 38.3% | –
12 | O=C(NCc1ccccc1)C1c2ccccc2OCC(=O)N1C1CC1 (stereo not given) | -2.01% | –
13 | CC1(C(=O)NCc2ccccc2)CSCC(=O)N1CCCn1ccnc1 (stereo not given) | 0.234% | –
14 | O=C(Nc1ccc(S(=O)(=O)Nc2nccs2)cc1)c1cc(=O)[nH]c2ccccc12 | -5.17% | –
15 | CCC(c1nnnn1-c1ccc2c(c1)OCCO2)N1CCN(c2ccc(C(F)(F)F)cn2)CC1 (stereo not given) | -0.835% | –
16 | O=S1(=O)CC(N2CCN(CCO)CC2)CN1Cc1cn(Cc2ccc(Cl)cc2)nn1 (stereo not given) | -10.3% | –
17 | Cn1cnc(S(=O)(=O)N2C[C@@H](O)COC[C@@H]3O[C@H](CC(=O)NC4CCC4)CC[C@H]32)c1 | -13.4% | –
18 | Nc1[nH]c(C(=O)c2ccccc2)c(-c2ccc(Br)cc2)c1C(=O)NC1CC1 | -28.1% | –
19 | COC(=O)[C@@]12C[C@@H](CC(=O)NCCCCc3ccccc3)C(=O)N(Cc3ccccc3)C1=CCC(C)(C)C2 | 0.731% | –
20 | COc1ccc(C2OC(CCc3ccccc3)Cc3[nH]c(=S)[nH]c(=O)c32)cc1 (stereo not given) | -21.1% | –
21 | O=C1C(Sc2cccc(F)c2)=C[C@@]2(O)CC[C@@H](O)[C@]1(Sc1cccc(F)c1)[C@H]2O | -1.01% | –
22 | COC(=O)C[C@@H]1C=C[C@@H](NC(=O)c2cccnc2)[C@@H](CO)O1 | -6.55% | –
23 | CCCCn1nnnc1C(c1cc2ccccc2o1)N(C)Cc1ccc(Cl)c(Cl)c1 (stereo not given) | 7.34% | –

Row | Compound | activity change, negative = inhibition | Potency
24 | Oc1c(Cl)cc(Cl)c(Cl)c1Cc1c(O)c(Cl)cc(Cl)c1Cl | – | 70.8 µM (active)
25 | CC(C)(C)CC(=O)Nc1nc(C(N)Cc2ccc(C(F)(F)F)cc2)cs1 (stereo not given) | 12.1% | –
26 | Cc1nccn1-c1ccc(NC(=O)[C@H]2O[C@@H](n3ccc(=O)[nH]c3=O)[C@H](O)[C@@H]2O)cc1 | -7.46% | –
27 | Cc1ccc(S(=O)(=O)N2CCC(=O)N([C@H](COCc3ccccc3)C(C)C)CC2)cc1 | 9.8% | –
28 | COC(=O)c1ccc2nc(-c3ccc(F)cc3)c(Cc3ccc(C)cc3)n2c1 | 4.03% | –
29 | CCOc1ccc(C(=O)Nc2ccc(S(=O)(=O)Nc3cc(C)on3)cc2)cc1 | -4.54% | –
30 | COc1ccc(C(C(=O)NCc2ccccc2)n2c(=O)c(-c3ccccc3)nc3ccccc32)cc1 (stereo not given) | -4.62% | –
31 | O=C(OC1CC2CC1[C@H]1CCCCN1C2=O)N1CCOCC1 (stereo not given in full) | 2.08% | –
32 | CCCCNC(=O)C[C@@H]1C[C@@]2(C(=O)OCC)CCC=C2N(Cc2cccc3ccccc23)C1=O | 5.54% | –
33 | CCCCN1C(=O)C(CC(=O)NCc2cccs2)CC(C(=O)N2CCCCCC2)=C1C (stereo not given) | 3.73% | –
34 | O=C(NCc1ccccn1)[C@@H]1CCCN1C(=O)[C@@H]1CCCN1C(=O)c1ccccc1 | -19.8% | –
35 | O=C(CCc1ccccc1Cl)Nc1ccc(S(=O)(=O)Nc2nccs2)cc1 | -9.94% | –
36 | CC(C)(C)NC(=O)C(CCc1ccccc1)n1c(=O)c(-c2ccccc2)nc2ccccc21 (stereo not given) | -7.46% | –
37 | Fc1cccc(Cc2c(-c3cccc(Cl)c3)nc3ccc(Br)cn23)c1 | -9.71% | –
38 | CSCCC(C(=O)NC(C)(C)C)n1c(-c2ccccc2)nc2ccccc21 (stereo not given) | 5.22% | –
39 | CC(C)C[C@H]1CNC(=O)C(=O)N1C[C@@H]1CCCN1C[C@H](Cc1ccccc1)N1C[C@H](CC(C)C)N(CC2CCCCCC2)C(=O)C1=O | 18.3% | –
40 | CCC(c1nc2ccccc2[nH]1)n1c(=O)c(-c2cccs2)nc2ccccc21 (stereo not given) | 12.6% | –
41 | CCCCCn1nnnc1-c1nc2cc3ccccc3cc2[nH]c1=O | -10.4% | –
42 | Cc1ccc(Cc2c(-c3ccc(Cl)cc3)nc3c4ccccc4ccn23)cc1 | 10.1% [at 57.5 µM] | –
43 | CCOc1ccc(CC(=O)Nc2ccc(S(=O)(=O)Nc3cc(C)on3)cc2)cc1OCC | 4.44% | –
44 | COC(=O)C[C@H]1C=C[C@@H](NS(=O)(=O)c2ccc(C)cc2)[C@@H](CO)O1 | 14% | –
45 | CCC(C)Cn1c(O)cc2nn(-c3nc4ccccc4s3)c(=O)c-2c1C (stereo not given) | – | 50.1 µM (active)
